From PubChem BioAssay (EPA / NIEHS)
Where “and” joins values, the source holds several entries; their conditions need not be identical. Identical values can stand only once. Calls of active or inactive are those of the source. Rule for the calls: active = hit-call score of the fitted dose curve at least 0.9, where 1 is the maximum; inactive = score below 0.9.

Read-out: Interferon-gamma inducible Protein 10 (IP10), CXCL10 (gene 3627)
Experiment: BSK_KF3CT_IP10: BioMAP Diversity Plus: KF3CT Assay for Interferon-gamma inducible Protein 10 (IP10) Biomarker Activity (AID 2283068)
Settings: primary human keratinocytes with fibroblasts; actives raise or lower the signal
Method in brief: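 In a primary skin co-culture of keratinocytes and fibroblasts, IP-10 is quantified by ELISA at 24 h after dosing. SRB staining of parallel wells monitors overt toxicity. Curves are fitted both directions against DMSO.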

Q: With `O=S(=O)(OCC(F)(F)F)C(F)(F)C(F)(F)C(F)(F)C(F)(F)F` as the compound, how does the outcome read?
A: The outcome was “inactive”.

Q: For `C=CC(=O)OCC(F)(F)C(F)(F)C(F)(F)C(F)(F)C(F)(F)C(F)(F)C(F)(F)C(F)F`, which outcome is on record?
A: Its outcome is “inactive”.

Q: With `NS(=O)(=O)C(F)(F)C(F)(F)C(F)(F)C(F)(F)C(F)(F)C(F)(F)F` as the compound, how does the outcome read?
A: The outcome was “inactive”.

Q: For `CC(C)CCCC(C)CCO` (stereo unspecified), which AC50 is on record?
A: The AC50 was 35.6 µM (active).

Q: For `CCN(CC)c1ccc(C=O)cc1`, which outcome is on record?
A: Its outcome is “inactive”.

Q: With `O=C=Nc1cccc2c(N=C=O)cccc12` as the compound, how does the outcome read?
A: Its outcome is “inactive”.

Q: For `C=CC(=O)OCCC(F)(F)C(F)(F)C(F)(F)C(F)(F)F`, which outcome is on record?
A: The outcome was “inactive”.

Q: For `OCCCCC(F)(F)C(F)(F)C(F)(F)C(F)(F)F`, which outcome is on record?
A: The outcome was “inactive”.

Q: For `O=C(O)CCC(F)(F)C(F)(F)C(F)(F)C(F)(F)C(F)(F)C(F)(F)C(F)(F)F`, which outcome is on record?
A: Its outcome is “inactive”.

Q: Which outcome does the source give for `CCN(CC)c1ccc(N=Nc2ccccc2)cc1` here?
A: The outcome was “inactive”.

Q: With `O=S(=O)(Cl)C(F)(F)C(F)(F)C(F)(F)C(F)(F)C(F)(F)C(F)(F)C(F)(F)C(F)(F)F` as the compound, how does the AC50 read?
A: The AC50 was 34.8 µM (active) and 32.5 µM (active).

Q: Which outcome does the source give for `O=C(Cl)C(F)(F)C(F)(F)C(F)(F)C(F)(F)C(F)(F)C(F)(F)F` here?
A: The outcome was “inactive”.

Q: With `Cc1cc(O)c(C(C)(C)C)cc1C(C)(C)C` as the compound, how does the AC50 read?
A: Its AC50 is 3.63 µM (active).

Q: Which outcome does the source give for `FC(F)(F)C(F)(F)C(F)(F)CC1CO1` (stereo unspecified) here?
A: Its outcome is “inactive”.

Q: With `O=C(O)C(F)(F)C(F)(F)C(F)(F)C(=O)O` as the compound, how does the outcome read?
A: The outcome was “inactive”.

Q: Which outcome does the source give for `Cc1cnccn1` here?
A: The outcome was “inactive”.

Q: Which outcome does the source give for `CN(C(=O)C(F)(F)C(F)(F)C(F)(F)F)[Si](C)(C)C` here?
A: The outcome was “inactive”.

Q: For `Brc1nc2ccccc2s1`, which outcome is on record?
A: The outcome was “inactive”.

Q: With `CCN(CC)c1ccc2c(c1)Oc1cc(N(CC)CC)ccc1C21OC(=O)c2ccccc21` as the compound, how does the outcome read?
A: The outcome was “inactive”.

Q: With `NC(O)(C(F)(F)F)C(F)(F)F` as the compound, how does the outcome read?
A: The outcome was “inactive”.

Q: For `O=C(O)C(F)(F)OC(F)(F)C(F)(F)OC(F)(F)C(F)(F)OC(F)(F)F`, which outcome is on record?
A: The outcome was “inactive”.

Q: For `O=C(O)C(F)(F)C(F)(F)C(F)(F)C(F)(F)C(F)(F)C(F)(F)C(F)F`, which outcome is on record?
A: The outcome was “inactive”.

Q: For `NC(=O)C(F)(F)C(F)(F)C(F)(F)C(F)F`, which outcome is on record?
A: The outcome was “inactive”.

Q: Which outcome does the source give for `OC(O)C(F)(F)C(F)(F)F` here?
A: Its outcome is “inactive”.

Q: With `COC(F)(C(F)F)C(F)(F)F` (stereo unspecified) as the compound, how does the outcome read?
A: The outcome was “inactive”.

Q: Which outcome does the source give for `Cc1ccc(O)c(-n2nc3ccccc3n2)c1` here?
A: Its outcome is “inactive”.

Q: For `CCN=C1C=CC(=C(c2ccc(N(CC)CC)cc2)c2ccc(N(CC)CC)cc2)c2ccccc21`, which AC50 is on record?
A: Its AC50 is 2.87 µM (active) and 2.44 µM (active).

Q: For `NC(=O)C(F)(F)C(F)(F)C(F)(F)C(F)(F)C(F)(F)C(F)(F)C(F)(F)F`, which outcome is on record?
A: The outcome was “inactive”.

Q: With `FC(F)(F)C(F)(F)C(F)(F)C(F)(F)C(F)(F)C(F)(F)C(F)(F)CCI` as the compound, how does the outcome read?
A: The outcome was “inactive”.

Q: For `Cc1ccc(S(=O)(=O)C(I)I)cc1`, which AC50 is on record?
A: Its AC50 is 7.09 µM (active).

Q: Which AC50 does the source give for `OCCCC(F)(F)C(F)(F)C(F)(F)C(F)(F)C(F)(F)C(F)(F)C(F)(F)C(F)(F)F` here?
A: The AC50 was 12.8 µM (active) and 9.49 µM (active).

Q: For `NC(=O)C(F)(F)C(F)(F)C(F)(F)C(F)(F)C(N)=O`, which outcome is on record?
A: Its outcome is “inactive”.

Q: For `O=C(O)CCC(F)(F)C(F)(F)C(F)(F)F`, which outcome is on record?
A: Its outcome is “inactive”.

Read-out: not listed separately
Experiment: BSK_KF3CT_SRB: Viability Assessment in the BioMAP Diversity Plus: KF3CT Assay (AID 2283069);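 note: total protein by sulforhodamine B staining as a cytotoxicity measure; read 24 h after compound addition; fitted for both signal gain and loss against DMSO baseline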
Settings: primary human keratinocytes with fibroblasts
Method in brief: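 Cytotoxicity was gauged by SRB staining (0.1% SRB, 10% TCA fixation, 560 nm) of parallel cultures at 24 h. The cells were primary human skin keratinocytes co-cultured with fibroblasts, and activity was fitted in both directions against DMSO.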

Q: With `O=S(=O)(OCC(F)(F)F)C(F)(F)C(F)(F)C(F)(F)C(F)(F)F` as the compound, how does the outcome read?
A: The outcome was “inactive”.

Q: Which outcome does the source give for `C=CC(=O)OCC(F)(F)C(F)(F)C(F)(F)C(F)(F)C(F)(F)C(F)(F)C(F)(F)C(F)F` here?
A: Its outcome is “inactive”.

Q: Which outcome does the source give for `NS(=O)(=O)C(F)(F)C(F)(F)C(F)(F)C(F)(F)C(F)(F)C(F)(F)F` here?
A: Its outcome is “inactive”.

Q: For `CC(C)CCCC(C)CCO` (stereo unspecified), which AC50 is on record?
A: The AC50 was 34.4 µM (active).

Q: For `CCN(CC)c1ccc(C=O)cc1`, which outcome is on record?
A: Its outcome is “inactive”.

Q: For `O=C=Nc1cccc2c(N=C=O)cccc12`, which outcome is on record?
A: Its outcome is “inactive”.

Q: For `C=CC(=O)OCCC(F)(F)C(F)(F)C(F)(F)C(F)(F)F`, which outcome is on record?
A: Its outcome is “inactive”.

Q: With `OCCCCC(F)(F)C(F)(F)C(F)(F)C(F)(F)F` as the compound, how does the outcome read?
A: The outcome was “inactive”.

Q: For `O=C(O)CCC(F)(F)C(F)(F)C(F)(F)C(F)(F)C(F)(F)C(F)(F)C(F)(F)F`, which outcome is on record?
A: The outcome was “inactive”.

Q: With `CCN(CC)c1ccc(N=Nc2ccccc2)cc1` as the compound, how does the outcome read?
A: Its outcome is “inactive”.

Q: For `O=S(=O)(Cl)C(F)(F)C(F)(F)C(F)(F)C(F)(F)C(F)(F)C(F)(F)C(F)(F)C(F)(F)F`, which outcome is on record?
A: Its outcome is “inactive”.

Q: With `O=C(Cl)C(F)(F)C(F)(F)C(F)(F)C(F)(F)C(F)(F)C(F)(F)F` as the compound, how does the outcome read?
A: The outcome was “inactive”.

Q: With `Cc1cc(O)c(C(C)(C)C)cc1C(C)(C)C` as the compound, how does the AC50 read?
A: Its AC50 is 2.33 µM (active).

Q: Which outcome does the source give for `FC(F)(F)C(F)(F)C(F)(F)CC1CO1` (stereo unspecified) here?
A: Its outcome is “inactive”.

Q: Which outcome does the source give for `O=C(O)C(F)(F)C(F)(F)C(F)(F)C(=O)O` here?
A: Its outcome is “inactive”.

Q: Which outcome does the source give for `Cc1cnccn1` here?
A: The outcome was “inactive”.

Q: Which outcome does the source give for `CN(C(=O)C(F)(F)C(F)(F)C(F)(F)F)[Si](C)(C)C` here?
A: The outcome was “inactive”.

Q: With `Brc1nc2ccccc2s1` as the compound, how does the outcome read?
A: Its outcome is “inactive”.

Q: For `CCN(CC)c1ccc2c(c1)Oc1cc(N(CC)CC)ccc1C21OC(=O)c2ccccc21`, which outcome is on record?
A: The outcome was “inactive”.

Q: With `NC(O)(C(F)(F)F)C(F)(F)F` as the compound, how does the outcome read?
A: The outcome was “inactive”.

Q: With `O=C(O)C(F)(F)OC(F)(F)C(F)(F)OC(F)(F)C(F)(F)OC(F)(F)F` as the compound, how does the outcome read?
A: Its outcome is “inactive”.

Q: With `O=C(O)C(F)(F)C(F)(F)C(F)(F)C(F)(F)C(F)(F)C(F)(F)C(F)F` as the compound, how does the outcome read?
A: The outcome was “inactive”.

Q: Which outcome does the source give for `NC(=O)C(F)(F)C(F)(F)C(F)(F)C(F)F` here?
A: Its outcome is “inactive”.

Q: With `OC(O)C(F)(F)C(F)(F)F` as the compound, how does the outcome read?
A: The outcome was “inactive”.

Q: With `COC(F)(C(F)F)C(F)(F)F` (stereo unspecified) as the compound, how does the outcome read?
A: Its outcome is “inactive”.

Q: Which outcome does the source give for `Cc1ccc(O)c(-n2nc3ccccc3n2)c1` here?
A: The outcome was “inactive”.

Q: Which outcome does the source give for `CCN=C1C=CC(=C(c2ccc(N(CC)CC)cc2)c2ccc(N(CC)CC)cc2)c2ccccc21` here?
A: Its outcome is “inactive”.

Q: For `NC(=O)C(F)(F)C(F)(F)C(F)(F)C(F)(F)C(F)(F)C(F)(F)C(F)(F)F`, which outcome is on record?
A: The outcome was “inactive”.

Q: With `FC(F)(F)C(F)(F)C(F)(F)C(F)(F)C(F)(F)C(F)(F)C(F)(F)CCI` as the compound, how does the outcome read?
A: The outcome was “inactive”.

Q: With `Cc1ccc(S(=O)(=O)C(I)I)cc1` as the compound, how does the AC50 read?
A: The AC50 was 5.19 µM (active).

Q: Which AC50 does the source give for `OCCCC(F)(F)C(F)(F)C(F)(F)C(F)(F)C(F)(F)C(F)(F)C(F)(F)C(F)(F)F` here?
A: Its AC50 is 8.92 µM (active) and 10.7 µM (active).

Q: With `NC(=O)C(F)(F)C(F)(F)C(F)(F)C(F)(F)C(N)=O` as the compound, how does the outcome read?
A: Its outcome is “inactive”.

Q: With `O=C(O)CCC(F)(F)C(F)(F)C(F)(F)F` as the compound, how does the outcome read?
A: Its outcome is “inactive”.
